Screens (PubChem)
Most compounds without a hit are left out; they make up all but 6.7% or so of the library.
GDH-TPI counter-1 = inhibits GDH-TPI coupling enzymes, artifact for Mtb FBA screen | inhibition, % at 4.8 µM | AID 588335 | GDH-TPI coupled enzyme counterscreen, NADH absorbance | hit rate 1.2% among 360,000; in the data active means inhibition above about 30%
BoNT A protease = BoNT A light chain protease inhibition; multiplex microsphere protease substrate cleavage, flow cytometry; inhibition, % at 10 µM; hit rate 0.17% among 360,000; AID 588499; in the data active means inhibition above about 30%; inconclusive means no clear call, values can overlap the other calls
BoNT-F LC inh = BoNT F light chain protease inhibition; Multiplex microsphere protease cleavage assay, flow cytometry; inhibition, % at 10 µM; hit rate 0.22% among 360,000; AID 588497; in the data active means inhibition above about 35%, passing the limit was not always enough; inconclusive means no clear call, values can overlap the other calls
Anthrax LF prot = blocks Bacillus anthracis lethal factor protease; P15917; multiplex microsphere protease cleavage assay, LF; inhibition, % at 10 µM; hit rate 0.12% among 360,000; in the data active means inhibition above about 30%; inconclusive means no clear call, values can overlap the other calls
FBA Mtb inh = inhibits M. tuberculosis FBA enzyme | P9WQA3 | purified M. tuberculosis FBA, fluorescence read-out | inhibition, % at 1 µM | hit rate 2.3% among 360,000 | AID 588726
Bead autofluor = counter-screen for toxin protease inhibitors: compound fluorescence; fluorescence intensity (test concentration not listed); compound autofluorescence counterscreen, microsphere flow cytometry; stronger effect = higher value; AID 624483; hit rate 3.1% among 360,000; in the data active means fluorescence intensity above about 16000; inconclusive means no clear call, values can overlap the other calls
Mtb FBA confirm = Mtb FBA inhibition, confirmed. shares compounds with FBA Mtb inh. purified M. tuberculosis FBA, fluorescence read-out. inhibition, % at 1 µM. hit rate 78% among 5,600
GDH-TPI counter-2 = inhibits GDH-TPI coupling enzymes, flagging Mtb FBA hits. shares compounds with FBA Mtb inh. GDH-TPI coupled enzyme counterscreen, fluorescence. inhibition, % at 1 µM. hit rate 81% among 5,600. AID 652141; in the data active means inhibition above about 10%
A number is an active result; n = inactive; u = inconclusive; x = no result given; + = active, no number. Unless noted, no stated cut-off is given here; in the data, active means inhibition above about 27%; inactive means the rest.

SMILES	GDH-TPI counter-1	BoNT A protease	BoNT-F LC inh	Anthrax LF prot	FBA Mtb inh	Bead autofluor	Mtb FBA confirm	GDH-TPI counter-2
Cn1c(=O)c2cc(NC(=O)NCc3ccc(Cl)cc3Cl)ccc2n1Cc1ccc(F)cc1	n	n	n	n	88.8	n	+	165.3
Cc1ccc(-c2cc3nc(-c4ccccc4)cc(N4CCC5(CC4)OCCO5)n3n2)cc1	n	n	n	n	33	n	+	+
CC1=CC(c2ccc(Cl)cc2)n2nc(NS(=O)(=O)c3ccc(C)cc3)nc2N1 (stereo unspecified)	n	n	n	n	80	23033	68	63
CCOC(=O)N1CCC(NC(=O)CSCc2nc(-c3sccc3C)oc2C)CC1	n	n	n	n	40.4	n	n	n
COc1ccc(CC(=O)N2CCN(c3ccc(C4=NNC(=O)CC4C)cc3)CC2)cc1 (stereo unspecified)	n	n	u	n	31.9	n	162.0	131.8
Cc1ccc(CSc2nnc(-c3cccnc3)o2)cc1	n	n	n	n	n	n	x	x
CN(CC(=O)Nc1cccc(F)c1)C(=O)c1cc(-c2ccco2)nc2ccccc12	n	n	n	u	75	u	+	170
COc1ccc(NC(=O)C2(C)Cc3c(-c4ccc5c(c4)OCO5)ccnc3O2)cc1 (stereo unspecified)	n	n	n	n	36	n	+	+
Cc1ccc(CNC(=O)C2C3C=CC4(CN(Cc5cccnc5)C(=O)C24)O3)cc1 (stereo unspecified)	n	n	n	n	68	n	n	n
N#Cc1nc(-c2ccccc2Cl)oc1NCC1CCCO1 (stereo unspecified)	n	n	n	n	n	n	x	x
CCN1c2ccccc2-c2nc3ccccc3n2C1c1cccnc1 (stereo unspecified)	n	n	n	n	68.1	n	96.5	83.7
Cc1nc2nc(CCNS(=O)(=O)c3ccc(Cl)cc3)cn2nc1C	n	n	n	n	72	n	62	63
CN(Cc1ccccc1)C(=O)COC(=O)c1ccc(Cl)cc1N	n	n	n	n	50	n	101	90
O=C(c1cccs1)N1CCN(S(=O)(=O)N2CCCCC2)CC1	n	n	n	n	n	n	x	x
CCC1(O)C(=O)OCc2c1cc1n(c2=O)Cc2cc3cc(O)ccc3nc2-1 (stereo unspecified)	n	n	n	n	29.5	n	132.7	120.0
O=C(NN1C(=O)/C(=C/c2ccc(O)cc2)SC1=S)c1cccc(O)c1	n	x	x	x	n	x	x	x
O=C(N/N=C/c1ccc(O)c(O)c1)c1ccc(-n2cnnn2)cc1	n	n	n	n	52.1	n	51.8	52.4
CC(C)c1nc(C(N)=O)c2[nH]c(=O)n(-c3ccc(F)cc3)c2n1	n	n	n	n	32.1	n	+	+
Cc1ccc(C)c(N(C(=O)c2snc(C(N)=O)c2N)C(C(=O)NCC2CCCO2)c2cccs2)c1 (stereo unspecified)	n	n	n	n	36	n	n	n
COc1ccc(-c2nc3ccc(N4CCN(C)CC4)cc3c(=O)[nH]2)cc1	n	n	n	n	32.4	n	n	n
COc1ccc(N2C(=O)CC(N3CCC(O)(c4ccc(Br)cc4)CC3)C2=O)cc1 (stereo unspecified)	n	n	n	n	n	n	x	x
c1ccc(N(c2ccccc2)c2nc(-n3ccnc3)nc(-n3ccnc3)n2)cc1	n	n	n	n	n	n	x	x
COc1ccc2c(c1OC)C(=O)N(c1ccc(F)cc1)C2	n	n	n	n	n	n	x	x
O=C(c1ccc2c3c(cccc13)CC2)C1CCCN(C(=O)c2ccc[n+]([O-])c2)C1 (stereo unspecified)	n	n	n	n	29.3	n	+	164.9
Cc1nn(-c2ccccc2)c2sc(C(=O)NC3CC3)cc12	n	u	n	u	n	u	x	x
SMILES	GDH-TPI counter-1	BoNT A protease	BoNT-F LC inh	Anthrax LF prot	FBA Mtb inh	Bead autofluor	Mtb FBA confirm	GDH-TPI counter-2
CC(NC(=O)c1ccccc1NS(C)(=O)=O)c1ccccc1 (stereo unspecified)	n	n	n	n	41.6	n	132.7	106.3
Cc1cc2ncn(/N=C/c3cccnc3)c2cc1C	n	n	n	n	n	n	x	x
COCCN1CN(S(=O)(=O)c2cccc(Cl)c2)c2nc3ccccc3nc21	n	n	n	n	29	n	54	30
Cn1c(=O)c2cc(NC(=O)Cc3ccccc3F)ccc2n1C/C=C/c1ccccc1	n	n	n	n	62.1	n	+	+
CC1CC(CC(C)C(=O)NC(=S)Nc2ccc(S(N)(=O)=O)cc2)C(=O)O1 (stereo unspecified)	n	n	n	n	n	n	x	x
COc1ccc(NC(=O)CCc2nnc3ccc(N4CCN(c5cccc(OC)c5)CC4)nn23)cc1	n	n	n	n	n	n	x	x
CC(=O)N1Cc2ccccc2CC1C(=O)N1CCN(c2ccccc2)CC1 (stereo unspecified)	n	n	n	n	n	n	x	x
Cn1cccc1CC(=O)N/N=C\c1cccs1	n	n	n	n	n	n	x	x
Cc1c(C)c2ccc(OCC(=O)N3C[C@H]4C[C@@H](C3)c3cccc(=O)n3C4)cc2oc1=O	n	n	n	n	60	n	n	n
COc1ccc(/C=N/NC(=O)c2nc(Cl)c(Cl)c(N)c2Cl)cc1COc1ccc(F)cc1F	n	n	n	n	29.1	n	n	n
O=C(Nc1ccccc1F)c1cc(S(=O)(=O)N2CCOCC2)ccc1N1CCOCC1	n	n	n	n	n	n	x	x
CCOc1cccc(-c2cnc3cccnn23)c1	n	n	n	n	72.7	n	n	n
N#CCSc1n[nH]c2nc3c(c(=O)n12)C1(CCCC1)Cc1ccccc1-3	n	n	n	n	65.8	n	114.7	82.7
COc1ccc2c3c([nH]c2c1)C1(NCC3)C(=O)Nc2ccccc21 (stereo unspecified)	n	n	n	n	n	n	x	x
N#C/C(=C(/O)CCCl)c1ccccn1	n	n	n	n	58.9	n	86.8	54.7
COc1ccc(NS(=O)(=O)c2ccc(OC)c(OC)c2)cc1OC	n	n	n	n	n	n	x	x
CCOC(=O)COc1ccc2c(c1)C(=O)CC1(CCCCC1)O2	n	n	n	n	53.2	n	89.1	76.6
COc1cc(/C=C2/C(=N)N3C(=NC2=O)SN=C3S(C)(=O)=O)ccc1OC(=O)c1ccco1	n	n	n	n	n	n	x	x
Cc1ccc2cc(C(c3nnnn3C3CCCC3)N3CCN(c4ccccc4)CC3)c(=O)[nH]c2c1 (stereo unspecified)	n	n	n	n	n	n	x	x
CC(C)NCC(O)Cn1c2c(c3ccccc31)CCc1c-2cnn1-c1ccccc1 (stereo unspecified)	n	n	n	n	33	n	n	n
Cc1ccc(OCC(=O)NC2CCS(=O)(=O)C2)cc1 (stereo unspecified)	n	n	n	n	n	n	x	x
CCN(C(=O)COC(=O)c1cc(-c2ccc(C)o2)nc2ccccc12)C1CCS(=O)(=O)C1 (stereo unspecified)	n	n	n	n	n	n	x	x
C=CCN1C(=O)C(C)NC1=S (stereo unspecified)	n	n	u	n	n	n	x	x
Cc1ccc(-n2c(=O)[nH]c3c(C(N)=O)nc(C(C)C)nc32)cc1	n	n	n	n	n	n	x	x
COc1cc2ccccc2ccc1=NO	n	n	n	n	n	n	x	x
O=C(Nc1c(-c2ccccc2)nc2ccccn12)c1ccccc1	n	n	n	n	n	n	x	x
COc1ccccc1-c1sc2cc3c(cc2c1C#Cc1cncn1C)OCO3	n	n	n	n	47.5	n	88.4	61.0
Cc1c(C2(c3c(C)n(C)n(-c4ccccc4)c3=O)C(=O)Nc3ccc(F)cc32)c(=O)n(-c2ccccc2)n1C	n	n	u	n	n	n	x	x
